Compound activity as filed in PubChem BioAssay.
Most compounds without a hit are left out; they make up all but 18% or so of the library.
TDP1 block – blocks human tyrosyl-DNA phosphodiesterase 1; recombinant TDP1, AlphaScreen DNA substrate cleavage; Potency, µM (series often up to 130 µM), for the others: top-dose activity change, negative = inhibition, actives largely listed as inhibitors; actives 0.28% (n = 350,000); Q9NUW8; AID 485290; further: potency means the concentration at half of the fitted maximal effect; nearly all actives have a fitted effect of over 40% in size
Target sequence (Q9NUW8 whole entry, looked up): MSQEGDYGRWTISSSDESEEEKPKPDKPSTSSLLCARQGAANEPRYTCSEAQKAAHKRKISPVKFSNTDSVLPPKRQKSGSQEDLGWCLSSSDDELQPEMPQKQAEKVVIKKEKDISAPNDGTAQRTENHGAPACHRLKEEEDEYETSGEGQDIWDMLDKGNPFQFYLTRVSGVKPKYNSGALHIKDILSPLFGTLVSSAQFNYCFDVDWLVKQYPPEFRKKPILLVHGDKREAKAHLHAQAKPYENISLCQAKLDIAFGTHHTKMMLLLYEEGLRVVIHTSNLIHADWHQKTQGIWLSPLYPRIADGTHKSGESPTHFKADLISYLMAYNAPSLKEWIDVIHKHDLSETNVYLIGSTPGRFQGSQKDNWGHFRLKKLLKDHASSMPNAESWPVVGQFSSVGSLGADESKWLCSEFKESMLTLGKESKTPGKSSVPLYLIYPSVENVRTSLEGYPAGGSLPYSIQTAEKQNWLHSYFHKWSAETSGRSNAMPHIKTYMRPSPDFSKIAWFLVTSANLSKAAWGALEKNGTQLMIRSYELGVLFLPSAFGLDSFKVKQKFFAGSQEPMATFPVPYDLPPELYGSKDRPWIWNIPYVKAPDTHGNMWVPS
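Steps: enzyme plus compound, 15 min RT; add biotin/phosphotyrosine-FITC oligonucleotide (15 nM final), react 5 min; add donor/acceptor beads (10 ug/ml final), 10 min; read AlphaScreen. Tdp1 at 1 nM final.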
DT40 TDP1 no CPT – qHTS for Inhibitors of human tyrosyl-DNA phosphodiesterase 1 (TDP1): qHTS in cells in absence of CPT. actives 15% (n = 420,000). DT40 Tdp1-/- hTDP1 cells, no CPT, ATP luminescence, 48 h. Potency, µM (titrated, usually from 46.2 µM), for the others: at the highest dose activity change, negative = growth inhibition, most hits filed as inhibitors; further: potency means the concentration at half of the fitted maximal effect; nearly all actives have a fitted effect of over 55% in size
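Readout: luminescence from CellTiter-Glo after 30 min in the dark at RT. Cells: DT40 Tdp1-/- with stable hTDP1, 400/well. Exposure: compounds alone, ≥48 hr, 37 °C.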
TDP1 cell CPT – DT40-hTDP1 cell growth loss with CPT | actives 12% (n = 420,000) | Potency, µM (highest dose often 46.2 µM), without a hit: at the highest dose activity change, negative = growth inhibition, actives largely listed as inhibitors | chicken DT40 Tdp1-/-;hTDP1 cells + 20 nM CPT, ATP luminescence, 48 h; further: potency means the concentration at half of the fitted maximal effect; nearly all actives have a fitted effect of over 55% in size
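Cell growth measured by CellTiter-Glo luminescence after a minimum 48 h, 37 C compound exposure with 20 nM CPT in Tdp1-knockout DT40 cells stably expressing hTDP1, seeded 400/well; qHTS titration format.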
CtBP-E1A blk – blocks the CtBP interaction with E1A | AlphaScreen GST-E1A/His-CtBP binding, 1536-well; hits give low values | activity change, % (no concentration beside the values) | actives 0.49% (n = 340,000); in the data active means activity change below about -65%; inconclusive means mostly about -30% to -63%
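GST-E1A and His-tagged CtBP (125 nM each as 5X stock) were preincubated with pin-transferred compound for 2 h at 37 °C in the dark, then glutathione donor and nickel acceptor beads were added for 1 h before AlphaScreen reading.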
Six1-Eya2 blk – blocks human Six1 binding to Eya2. Q15475+O00167. AlphaScreen GST-Six1/His-Eya2 binding, biochemical; hits give low values. activity change, % (no concentration beside the values). actives 0.56% (n = 360,000). AID 651725; in the data active means activity change below about -65%; inconclusive means mostly about -30% to -63%
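AlphaScreen with GST-Six1 and His-Eya2 (5X mix: 250 nM and 500 nM), glutathione donor and nickel acceptor beads; buffer 50 mM Tris pH 8.0, 300 mM NaCl, 1 mM TCEP; 1 h at 37 C in the dark.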
IL-1B inflam inh – inflammasome signaling inhibition, IL-1 beta readout | THP-1 LPS/ATP IL-1B secretion, AlphaLISA, 16 h; hits give low values | activity change, % at 57.5 µM | actives 4.7% (n = 360,000); in the data active means activity change below about -50%; inconclusive means mostly about -30% to -49%
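Secreted IL-1B measured by AlphaLISA bead assay after 16 h compound exposure of THP-1 cells; compounds (final up to 57.5 uM) added 1 h before LPS (250 ng/mL) and ATP (1.25 mM) stimulation; lower signal means less secretion.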
* = called active by the depositor; ! = a repeat was not active. Unless noted, the call rests on the fitted dose curve; in most records, active means well fitted curve in the direction sought with a large enough effect; inconclusive means small, poorly fitted or top-dose-only effect, or another doubt; inactive means no such curve, though single readings can be large; an effect the other way counts as inactive or inconclusive. On the % scale 0 is the no-effect control and ±100 the full control effect.

CC(=O)c1sc2nsc(SCCN3CCCC3)c2c1N was read as TDP1 block -2.5%, DT40 TDP1 no CPT inconclusive, TDP1 cell CPT 25.9µM*, CtBP-E1A blk -19.8, Six1-Eya2 blk -22.4 and IL-1B inflam inh -93.4*.
For Nc1ccc2c(c1Cl)C(=O)c1ccc(N)c(Cl)c1C2=O the results were TDP1 block 3.55µM*, DT40 TDP1 no CPT inconclusive, TDP1 cell CPT 2.2%, Six1-Eya2 blk -77.9* and IL-1B inflam inh -19.5.
For O=C1c2cccnc2C(=O)N1Cc1ccc2c(c1)OCO2 the results were TDP1 block 2.1%, DT40 TDP1 no CPT -18.3%, TDP1 cell CPT -1.2%, CtBP-E1A blk -14.6, Six1-Eya2 blk -8.5 and IL-1B inflam inh 6.1.
CC(C)N(Cc1ccccc1)C(=O)COC(=O)C1CCN(c2ccc(C(F)(F)F)cn2)CC1 was read as TDP1 block 9.3%, DT40 TDP1 no CPT 18.4µM*, TDP1 cell CPT 16.4µM*, CtBP-E1A blk 11.7, Six1-Eya2 blk 0.1 and IL-1B inflam inh 5.7.
CCOC(=O)[C@H](Cc1ccc(O)cc1)NC(=O)c1ccccc1 was read as TDP1 block 13.4%.
`CC(=O)c1cc(NC(=O)c2ccccc2)c(=O)oc1C` gave TDP1 block -1.2%, DT40 TDP1 no CPT 32.6µM*, TDP1 cell CPT inconclusive, CtBP-E1A blk -18.4, Six1-Eya2 blk -3.7 and IL-1B inflam inh -102.0*.
For CC(C)(C)n1nnnc1C(c1cc2ccccc2o1)N1CCCC1 (centres undefined) the results were DT40 TDP1 no CPT -29.5%, TDP1 cell CPT -13.3%, CtBP-E1A blk -3.5, Six1-Eya2 blk -14.5 and IL-1B inflam inh 22.7.
`O=C(O)c1c(NC(=O)N(CCO)Cc2ccccc2)sc2c1CCCC2` gave DT40 TDP1 no CPT 25.2%, TDP1 cell CPT -7.3%, CtBP-E1A blk -0.2, Six1-Eya2 blk 3.6 and IL-1B inflam inh 28.3.
`COc1ccc(OC)c(C(=O)CSc2nccc(-c3ccc(Br)cc3)n2)c1` gave TDP1 block 2.8%, DT40 TDP1 no CPT 29.1µM*, TDP1 cell CPT inconclusive, CtBP-E1A blk 5.7, Six1-Eya2 blk 3.1 and IL-1B inflam inh -14.2.
For Cc1cc(C)n(-c2ccc(C(=O)N3CCN(S(=O)(=O)c4cccc(Br)c4)CC3)cc2)n1 the results were DT40 TDP1 no CPT 20.6µM*, TDP1 cell CPT 20.6µM*, CtBP-E1A blk -15.1, Six1-Eya2 blk -2.3 and IL-1B inflam inh 0.0.
For COc1ccc(OC(F)(F)F)cc1CC1(C)C(=O)Nc2ccc(S(=O)(=O)NC3CCCCC3)cc21 (centres undefined) the results were DT40 TDP1 no CPT inconclusive, TDP1 cell CPT 20.6µM*, CtBP-E1A blk 0.0, Six1-Eya2 blk 7.2 and IL-1B inflam inh -21.5.
CC(C)C(NS(=O)(=O)c1cccs1)C(=O)NCc1ccccc1 (centres undefined) was read as TDP1 block 0.9%, DT40 TDP1 no CPT -0.1%, TDP1 cell CPT -0.8%, CtBP-E1A blk 18.0, Six1-Eya2 blk -0.2 and IL-1B inflam inh 10.1.
`CCOc1ccccc1-c1nc(SCC(=O)O)n[nH]1` gave TDP1 block 1.0%, DT40 TDP1 no CPT 13.9%, TDP1 cell CPT 3.3%, CtBP-E1A blk 10.0, Six1-Eya2 blk 16.1 and IL-1B inflam inh 27.2.
CC1=CC(C)(C)Nc2ccc(Cc3ccc4c(c3)C(C)=CC(C)(C)N4)cc21 was read as TDP1 block 13.7%, DT40 TDP1 no CPT 20.6µM*, TDP1 cell CPT 20.6µM*, Six1-Eya2 blk inconclusive and IL-1B inflam inh -5.5.
Screening CN1OC[C@@H]2CN(S(=O)(=O)c3cccc4ccccc34)[C@H](c3ccc(-c4cccnc4)cc3)C[C@@H]21 returned DT40 TDP1 no CPT 18.4µM*, TDP1 cell CPT inconclusive, CtBP-E1A blk -6.5, Six1-Eya2 blk -5.7 and IL-1B inflam inh -19.4.
